Records with an inconclusive call do not appear. The source made the active and inactive calls. Unless noted, calls follow the shape of the dose curve; as a rule, active = well fitted curve in the direction sought with a large enough effect; inconclusive = small, poorly fitted or top-dose-only effect, or another doubt; inactive = no such curve, though single readings can be large; an effect the other way counts as inactive or inconclusive.
Columns and labels:
[1] = P-glycoprotein substrates identified in KB-8-5-11 adenocarcinoma cell line, qHTS therapeutic library screen (AID 1346987); also: nearly all actives have a fitted effect of over 65% in size
In short: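 Luminescence from CellTiter-Glo, read 5 min after addition, quantified survival of KB-8-5-11 (P-gp-overexpressing) cells exposed to compounds for 72 h. AC50 was derived from concentration-response curves.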

[2] = NS1 protein of Zika virus - qHTS assay to identify small molecule inhibitors in human HEK 293 cells (AID 1347053); also: series mostly up to about 46 µM; nearly all actives have a fitted effect of over 55% in size
In short: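 Read-out is a two-antibody TR-FRET for ZIKV NS1, normalized between uninfected cells and infected cells. Compound added 1 h before MR766 infection at MOI 0.5; human HEK 293 cells incubated 24 h, 37 C.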

[3] = qHTS of pediatric cancer cell lines to identify multiple opportunities for drug repurposing: Primary screen for TC32 cells (AID 1347089); also: nearly all actives have a fitted effect of over 60% in size
In short: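 Luminescent CellTiter-Glo read-out of metabolically active TC32 cells after 48 h compound exposure. Primary: MIPE 11-point, 0.78 nM–46 µM; NPC 8-point, 0.59 nM–46 µM. Confirmatory: 11-point dilutions.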

[4] = qHTS of pediatric cancer cell lines to identify multiple opportunities for drug repurposing: Primary screen for DAOY cells (AID 1347090); also: series mostly up to about 46 µM; nearly all actives have a fitted effect of over 55% in size
In short: (§1)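 Viability measured as metabolically active cells via CellTiter-Glo luminescence following 48 hours of compound exposure, 11-point dilutions in confirmatory testing. 500-1,000 cells/well plated 5 hours before dosing; controls were DMSO and 2.3 µM bortezomib.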

[5] = qHTS of pediatric cancer cell lines to identify multiple opportunities for drug repurposing: Primary screen for SJ-GBM2 cells (AID 1347091)
In short: as §1

[6] = qHTS of pediatric cancer cell lines to identify multiple opportunities for drug repurposing: Primary screen for A673 cells (AID 1347092); also: nearly all actives have a fitted effect of over 45% in size
In short: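 A673 cells (500-1,000 cells/well in growth media) were pre-incubated 5 h at 37 degrees C, then exposed to compounds for 48 h. Viability was read as CellTiter-Glo luminescence; concentration-response curves came directly from the primary screen.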

[7] = qHTS of pediatric cancer cell lines to identify multiple opportunities for drug repurposing: Primary screen for SK-N-MC cells (AID 1347093); also: series mostly up to about 46 µM
In short: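 Metabolically active cells were quantified by ATP-dependent luminescence (CellTiter-Glo, 15 min at room temperature) following 48 h treatment. Cells had been plated at 500-1,000 per well and settled for 5 h beforehand.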

[8] = qHTS of pediatric cancer cell lines to identify multiple opportunities for drug repurposing: Primary screen for BT-37 cells (AID 1347094); also: series mostly up to about 57 µM
In short: (§2)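 Phenotypic viability qHTS, 48 h compound exposure, CellTiter-Glo luminescence read-out; multi-concentration dosing so that potency and efficacy derive directly from the primary screen's curves.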

[9] = qHTS of pediatric cancer cell lines to identify multiple opportunities for drug repurposing: Primary screen for NB-EBc1 cells (AID 1347095)
In short: as §2

[10] = qHTS of pediatric cancer cell lines to identify multiple opportunities for drug repurposing: Primary screen for U-2 OS cells (AID 1347096); also: nearly all actives have a fitted effect of over 50% in size
In short: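 Viability after 48 h compound treatment at 37C, 500-1,000 cells/well, read as ATP luminescence with CellTiter-Glo. Primary screens used 11-point (MIPE, 0.78 nM-46 µM) or 8-point (NPC, 0.59 nM-46 µM) final concentrations; follow-up screens used 11-point dilutions.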

[11] = qHTS of pediatric cancer cell lines to identify multiple opportunities for drug repurposing: Primary screen for Saos-2 cells (AID 1347097); also: nearly all actives have a fitted effect of over 40% in size
In short: as §2

[12] = qHTS of pediatric cancer cell lines to identify multiple opportunities for drug repurposing: Primary screen for SK-N-SH cells (AID 1347098);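 also: DMSO served as neutral control and bortezomib at 2.3 µM as positive control; nearly all actives have a fitted effect of over 65% in size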
In short: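 Cells (500-1,000/well) rested 5 h, then received compounds for 48 h; metabolically active cells were measured by CellTiter-Glo luminescence. Final concentrations spanned up to 46 µM (MIPE, 11-point) or 0.59 nM-46 µM (NPC, 8-point) in primary screens, 11-point in follow-ups.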

[13] = qHTS of pediatric cancer cell lines to identify multiple opportunities for drug repurposing: Primary screen for NB1643 cells (AID 1347099); also: nearly all actives have a fitted effect of over 50% in size
In short: as §2

[14] = Natriuretic polypeptide receptor (hNpr1) antagonism - Pilot counterscreen GloSensor control cell line (AID 1347045; calls by dose curve; also: series mostly up to about 38 µM)
In short: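 Cells were first seeded and incubated overnight at 37C, then loaded with 2% GloSensor substrate for 2 h. Compounds were added for 30 min at room temperature, followed by a baseline read, 50 uM SNP and a final read after 20 min.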

[15] = biological target: Atrial natriuretic peptide receptor 2 (Homo sapiens) (UniProt P20594); experiment: Natriuretic polypeptide receptor (hNpr2) antagonism - Pilot subtype selectivity assay (AID 1347050; calls by dose curve)
In short: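 Luminescence from a genetically encoded cGMP luciferase biosensor in hNpr2-expressing HEK293 cells is read before and 20 min after adding 1 nM hNppC. Test compounds, in interplate 1:5 titrations, are added 30-50 min ahead of the agonist.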

[16] = biological target: T1, Tyrosine-protein phosphatase non-receptor type substrate 1 (Homo sapiens) + Leukocyte surface antigen CD47 (Homo sapiens) (UniProt P78324+Q08722); experiment: CD47-SIRPalpha protein protein interaction - LANCE assay qHTS validation (AID 1347057; active = well fitted curve in the direction sought with a large enough effect in the signal ratio, with a control signal flat, not every such curve was filed as active; the % refers to the signal ratio; also: series mostly up to about 38 µM)
In short: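 Inhibition of soluble CD47/SIRPalpha ectodomain association by titrated compounds, measured as 665/615 nm time-resolved FRET ratio after sequential 30 min room-temperature incubations.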

[17] = biological target: T1, Tyrosine-protein phosphatase non-receptor type substrate 1 (Homo sapiens) + Leukocyte surface antigen CD47 (Homo sapiens); experiment: CD47-SIRPalpha protein protein interaction - HTRF assay qHTS validation (AID 1347058; active = well fitted curve in the direction sought with a large enough effect in the signal ratio, not every such curve was filed as active; the % refers to the signal ratio; also: series mostly up to about 38 µM)
In short: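 Soluble extracellular domains (6His-CD47, Avi-tag-biotinylated SIRPalpha) in PBS pH 7.4 with 0.05% IGEPAL CA-630. Compounds were preincubated 30 min at RT with CD47 and anti-His-Eu, then SIRPalpha and SAV-XL665 were added. TR-FRET 665/615 ratio.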

[18] = biological target: T1, Tyrosine-protein phosphatase non-receptor type substrate 1 (Homo sapiens) + Leukocyte surface antigen CD47 (Homo sapiens); experiment: CD47-SIRPalpha protein protein interaction - Alpha assay qHTS validation (AID 1347059);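 also: bead proximity luminescence from CD47 binding SIRPalpha after compound preincubation with SIRPalpha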
In short: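 SIRPalpha-biotin 25 nM + cpd, 30 min RT, dark; add CD47-His 12.5 nM, 30 min; add Ni-NTA/SAV beads 10 ug/mL, 30 min; AlphaScreen. Buffer PBS pH 7.4 + 0.05% IGEPAL CA-630. Non-biotinylated SIRPalpha as control inhibitor.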

[19] = biological target: Parathyroid hormone/parathyroid hormone-related peptide receptor (Homo sapiens) (UniProt Q03431); experiment: qHTS for PTHR1 Agonists: Optimization Screen against the NCGC LOPAC library (AID 1347079);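 also: GloSensor cAMP luminescence in HEK-293 GP2 cells expressing human PTHR1 with IBMX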
In short: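 HEK-293 GP2 cells, PTHR1 + GloSensor cAMP; 3000 cells/well, o/n. Luciferin + IBMX 0.5mM each (stock), 1 hr 37C. Cpd titration, 1 hr 37C. Lum after 15 min RT. Ctrl M-PTH(1-15) top 10uM.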

Measured: Potency

Sequence of Parathyroid hormone/parathyroid hormone-related peptide receptor (Homo sapiens) (Q03431 whole entry, looked up): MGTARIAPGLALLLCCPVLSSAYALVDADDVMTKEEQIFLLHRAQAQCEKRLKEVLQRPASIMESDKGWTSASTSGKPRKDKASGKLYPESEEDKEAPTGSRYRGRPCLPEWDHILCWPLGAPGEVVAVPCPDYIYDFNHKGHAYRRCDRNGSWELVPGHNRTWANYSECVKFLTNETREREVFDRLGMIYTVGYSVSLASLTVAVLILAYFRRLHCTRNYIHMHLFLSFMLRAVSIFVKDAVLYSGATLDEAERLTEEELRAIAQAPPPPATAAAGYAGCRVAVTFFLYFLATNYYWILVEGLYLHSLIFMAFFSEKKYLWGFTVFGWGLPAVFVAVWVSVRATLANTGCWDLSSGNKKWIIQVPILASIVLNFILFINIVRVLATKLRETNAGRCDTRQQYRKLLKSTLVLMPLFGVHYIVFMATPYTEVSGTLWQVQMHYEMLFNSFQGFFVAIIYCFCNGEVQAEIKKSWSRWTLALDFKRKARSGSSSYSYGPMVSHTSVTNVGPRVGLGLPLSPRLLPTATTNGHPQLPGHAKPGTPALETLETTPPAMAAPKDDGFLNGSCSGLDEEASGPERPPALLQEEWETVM
T1 sequence (P78324 whole entry, looked up, the tested form may be a part): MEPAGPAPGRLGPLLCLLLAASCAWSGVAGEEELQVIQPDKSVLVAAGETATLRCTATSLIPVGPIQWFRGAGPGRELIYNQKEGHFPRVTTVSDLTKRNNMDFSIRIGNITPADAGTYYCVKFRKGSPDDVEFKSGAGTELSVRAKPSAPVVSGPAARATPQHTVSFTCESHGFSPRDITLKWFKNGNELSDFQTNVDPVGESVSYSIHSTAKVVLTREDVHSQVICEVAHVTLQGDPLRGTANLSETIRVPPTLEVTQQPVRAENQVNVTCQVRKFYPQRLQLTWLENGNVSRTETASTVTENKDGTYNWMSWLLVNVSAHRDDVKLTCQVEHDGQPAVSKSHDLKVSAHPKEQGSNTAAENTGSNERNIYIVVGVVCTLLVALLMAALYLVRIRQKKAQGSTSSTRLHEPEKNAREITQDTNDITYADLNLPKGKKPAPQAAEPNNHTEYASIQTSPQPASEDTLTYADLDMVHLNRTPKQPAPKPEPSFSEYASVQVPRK
T1 sequence (Q08722 whole entry, looked up, the tested form may be a part): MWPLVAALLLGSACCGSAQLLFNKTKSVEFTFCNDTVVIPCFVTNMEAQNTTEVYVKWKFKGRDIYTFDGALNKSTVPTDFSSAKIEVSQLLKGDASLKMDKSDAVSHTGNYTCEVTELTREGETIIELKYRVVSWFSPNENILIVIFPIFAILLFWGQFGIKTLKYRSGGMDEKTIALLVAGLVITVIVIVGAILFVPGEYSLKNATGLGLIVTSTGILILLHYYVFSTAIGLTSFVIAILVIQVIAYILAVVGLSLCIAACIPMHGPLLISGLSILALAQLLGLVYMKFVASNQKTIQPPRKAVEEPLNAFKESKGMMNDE
Sequence of Atrial natriuretic peptide receptor 2 (Homo sapiens) (P20594 whole entry, looked up): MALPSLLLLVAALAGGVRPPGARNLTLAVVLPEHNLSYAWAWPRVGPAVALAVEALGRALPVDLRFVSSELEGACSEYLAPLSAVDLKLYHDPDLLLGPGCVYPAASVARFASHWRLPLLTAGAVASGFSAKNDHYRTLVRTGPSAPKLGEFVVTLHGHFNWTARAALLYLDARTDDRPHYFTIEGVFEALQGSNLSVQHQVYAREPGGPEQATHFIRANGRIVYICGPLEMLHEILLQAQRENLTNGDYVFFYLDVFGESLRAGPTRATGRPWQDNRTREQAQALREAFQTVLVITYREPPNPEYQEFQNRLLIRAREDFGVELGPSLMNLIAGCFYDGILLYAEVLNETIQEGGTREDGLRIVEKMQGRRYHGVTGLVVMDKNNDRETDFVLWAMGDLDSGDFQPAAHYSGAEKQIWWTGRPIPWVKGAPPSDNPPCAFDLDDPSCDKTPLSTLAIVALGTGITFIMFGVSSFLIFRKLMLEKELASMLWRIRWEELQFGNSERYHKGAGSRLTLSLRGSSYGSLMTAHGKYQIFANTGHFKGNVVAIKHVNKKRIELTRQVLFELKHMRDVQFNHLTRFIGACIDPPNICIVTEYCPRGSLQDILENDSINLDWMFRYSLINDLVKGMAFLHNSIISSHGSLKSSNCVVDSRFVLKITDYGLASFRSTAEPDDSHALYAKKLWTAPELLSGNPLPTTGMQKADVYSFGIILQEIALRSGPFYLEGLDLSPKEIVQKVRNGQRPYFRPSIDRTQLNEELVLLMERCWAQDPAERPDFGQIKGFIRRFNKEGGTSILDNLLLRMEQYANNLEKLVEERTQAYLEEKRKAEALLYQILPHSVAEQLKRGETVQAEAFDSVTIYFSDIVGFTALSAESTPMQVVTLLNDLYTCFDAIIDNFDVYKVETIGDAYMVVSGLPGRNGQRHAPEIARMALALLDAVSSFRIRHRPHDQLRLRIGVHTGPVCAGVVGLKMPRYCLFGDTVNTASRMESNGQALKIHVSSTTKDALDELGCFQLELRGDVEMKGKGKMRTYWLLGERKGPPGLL

COc1ccc(-c2coc3cc(O)ccc3c2=O)cc1
not listed: [14] | [15] | [16] | [17] | [18] | [19]
inactive: all other assays above

O=C(NCCN1CCOCC1)c1ccc(Cl)cc1
inactive: all assays above

COC(=O)[C@@H]1[C@H]2C[C@H]3c4[nH]c5ccccc5c4CCN3C[C@@H]2CC[C@@H]1O
inactive: [1] | [15] | [2] | [19] | [3] | [4] | [5] | [7] | [9] | [13]

CCn1cc(C(=O)O)c(=O)c2ccc(C)nc21
not listed: [4] | [5] | [12]
inactive: all other assays above

CN(C)CCC(c1ccccc1)c1ccccn1 (centres undefined)
not listed: [2] | [4]
inactive: all other assays above

CCN(CC)C(=O)c1ccc(O)c(OC)c1
inactive: all assays above

Reference: PubChem BioAssay (NCATS)
